Potency and affinity values are given separately.
Key:
Klebsiella pneumoniae = conditions: Concentration 32 ug.mL-1;; ASSAY_TEST Inhibition of Bacterial Growth; detection method Absorption (OD600); MEDIA CAMHB; plate type 384well; NBS; CORNING #3640; time 18 hr
Candida albicans = conditions: Concentration 32 ug.mL-1; ASSAY_TEST Inhibition of Fungal Growth; detection method Absorption (OD530)
Cryptococcus neoformans = conditions: Concentration 32 ug.mL-1; ASSAY_TEST Inhibition of Fungal Growth; detection method Resazurin; Absorption (OD600-OD570); plate type 384well; NBS; CORNING #3640

| SMILES | Inhibition (Klebsiella pneumoniae) | Inhibition (Candida albicans) | Inhibition (Cryptococcus neoformans) |
| --- | --- | --- | --- |
| Cc1ccc(Sc2nccn3c(=O)n(CC(=O)N4CCN(c5ccccc5)CC4)nc23)c(C)c1 | 2.5% | 3.52% | -7.85% |
| Cc1cc(C)c(NC(=O)CSc2nc3ccccc3n3c(C)nnc23)c(C)c1 | 10.14% | 1.31% | -7.76% |
| COc1ccc(NC(=O)Cn2nc3ccc(-c4ccc(Cl)cc4)nn3c2=O)cc1 | 12.68% | 0.32% | -12.45% |
| O=C(Cn1nc2c3cc(-c4ccc(Cl)cc4)nn3ccn2c1=O)N1CCN(c2ccccc2)CC1 | 10.64% | 0.94% | -23.41% |
| CCc1nnc2c(S(=O)(=O)N(Cc3cccc(F)c3)c3ccccc3)cccn12 | 10.23% | 3.58% | -7.54% |
| CCOC(=O)c1ccccc1NC(=O)Cn1nc2ccc(Sc3ccc(C)cc3)nn2c1=O | 14.69% | -1.17% | -9.49% |
| O=C(CSc1nnc2ccc(C(=O)NCc3ccccc3)cn12)Nc1ccccc1Br | 13.28% | 5.15% | -20.85% |
| Cc1ccc(-c2ccc3nn(CC(=O)NCc4ccc(Cl)cc4)c(=O)n3n2)cc1C | 6.14% | 6.17% | -11% |
| COc1cccc(CN(c2cccc(F)c2)S(=O)(=O)c2ccc3nnc(C)n3c2)c1 | 3.28% | 3.11% | -1.07% |
| Cc1nnc2c(=O)n(CC(=O)Nc3ccccc3Br)c3ccccc3n12 | 8.13% | 2.04% | -7.03% |
| COc1cccc(-n2ccn3c(SCc4cccc(C)c4)nnc3c2=O)c1 | 11.77% | 3.62% | -12.18% |
| COc1cc(OC)c(NC(=O)Cn2nc3c(SC4CCCCC4)nccn3c2=O)cc1Cl | 9.62% | 7.28% | -20.84% |
| N#Cc1cccc(Cn2nc3ccc(S(=O)(=O)N4CCCCCC4)cn3c2=O)c1 | 8.88% | -0.26% | -9.97% |
| COc1ccc(NC(=O)c2ccc3nn(CC(=O)Nc4cccc(OC)c4)c(=O)n3c2)cc1 | 8.13% | 4.49% | -9.24% |
| CCOc1ccc(C(=O)CSc2nnc3c(=O)n(-c4ccc(Br)cc4)ccn23)cc1 | 15.85% | 8.18% | -11.96% |
| CCc1ccc(N(Cc2cccc(C)c2)S(=O)(=O)c2cccn3c(C)nnc23)cc1 | 2.32% | 4.84% | -3.55% |
| Cc1cc2nn(CC(=O)NCc3ccccc3)c(=O)n2c(-c2ccc(C(F)(F)F)cc2)n1 | -2.81% | 22.82% | -6.62% |
| O=C(CSc1nnc2c(=O)n(-c3cccc(F)c3)ccn12)Nc1ccc(Br)cc1 | 9.48% | 6.65% | -9.7% |
| CCc1nnc2ccc(S(=O)(=O)N(Cc3ccc(OC)cc3)c3ccc(F)cc3)cn12 | 10.6% | 0.7% | -9.28% |
| Cc1oc(-c2ccccc2)nc1CSc1nc2ccccc2n2c(C(C)C)nnc12 | 2.59% | 6.41% | -7.85% |
| O=C(Cn1nc2c3sc(N4CCCC4)nc3ncn2c1=O)Nc1ccccc1Br | 2.42% | 1.39% | -9.14% |
| COc1cccc(-n2ccn3c(SCC(=O)c4cc(C)ccc4C)nnc3c2=O)c1 | 13.22% | 5.19% | -12.08% |
| Cc1ccc(NC(=O)Cn2nc3c(Sc4ccccc4)nc4ccccc4n3c2=O)cc1C | 0.03% | 0.48% | -2.74% |
| CCc1ccc(NC(=O)Cn2nc3c4cc(-c5ccc(Cl)cc5)nn4ccn3c2=O)cc1 | 19.83% | 3.83% | -20.86% |
| COc1ccc(C(=O)CSc2nnc3c(=O)n(-c4ccc(F)cc4)ccn23)cc1OC | 11.15% | 4.19% | -8.42% |
| CCc1ccc(NC(=O)CSc2nnc3ccc(C(=O)Nc4cccc(F)c4)cn23)cc1 | 0.94% | 1.65% | -4.96% |
| CCOc1ccccc1NC(=O)Cn1nc2c3cc(-c4ccc(OC)cc4)nn3ccn2c1=O | 11.29% | 0.88% | -6.6% |
| COc1cccc(CNC(=O)CSc2nnc3c(=O)n(-c4ccc(F)cc4)ccn23)c1OC | 1.04% | 2.96% | -5.56% |
